Laboratory results reported in PubChem BioAssay AID1159580 (chemical genetic matrix, 2015).
Several values for one entry are separate records, joined by “and”; a condition that tells them apart may be missing. Equal values may be shown once. Screen size: about 5,500 compounds; about 2,000 (36%) were called active. About 18% were inconclusive and are not listed. No stated cut-off is given here; in the data, active means normalized growth mostly below about 0.91 (no sharp cut-off); inconclusive means no clear call, values can overlap the other calls; inactive means mostly above about 0.92. This is one part of the list.

Assay: chemical genetic growth profiling, strain panel (AID 1159580);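 further: tested at 20 µM; growth read once vehicle control cultures reached saturation at 30 °C; 1 = growth at the plate median or of vehicle wells; lower values mean less growth of the strain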
Settings: S. cerevisiae deletion strains, growth OD

Measured: normalized growth

COC(=O)[C@@H]1C(O)CC[C@H]2CN3CCc4c([nH]c5ccccc45)[C@@H]3C[C@@H]21 (some centres not stated)
inactive: locus YAL013W, strain DEP1, hits give low values 0.998 | locus YAL021C, strain ccr4, hits give low values 1.01 | locus YAL026C, strain drs2, hits give low values 1.01 | locus YAL030W, strain snc1, hits give low values 1.01 | locus YBL061C, strain skt5, hits give low values 1.01 | locus YBR009C, strain hhf1, hits give low values 0.998 | locus YBR021W, strain FUR4, hits give low values 1.01 | locus YBR023C, strain chs3, hits give low values 1.02 | locus YBR171W, strain sec66, hits give low values 1.02 | locus YBR229C, strain ROT2, hits give low values 0.99 | locus YBR231C, strain swc5, hits give low values 0.999 | locus YBR279W, strain paf1, hits give low values 1.02 | locus YCL011C, strain gbp2, hits give low values 1.01 | locus YCL016C, strain dcc1, hits give low values 1.02 | locus YCL029C, strain bik1, hits give low values 0.993 | locus YCL061C, strain MRC1, hits give low values 1.01 | locus YCL069W, strain vba3, hits give low values 1.01 | locus YCR088W, strain abp1, hits give low values 1.01 | locus YDL005C, strain med2, hits give low values 1.01 | locus YDL035C, strain GPR1, hits give low values 0.994 | locus YDL040C, strain nat1, hits give low values 1.01 | locus YDL074C, strain BRE1, hits give low values 1.01 | locus YDL101C, strain DUN1, hits give low values 0.99 | locus YDL134C, strain PPH21, hits give low values 0.996 | locus YDL185W, strain tfp1, hits give low values 0.971 | locus YDL192W, strain arf1, hits give low values 0.983 | locus YDR001C, strain nth1, hits give low values 1.02 | locus YDR069C, strain doa4, hits give low values 0.999 | locus YDR101C, strain arx1, hits give low values 1 | locus YDR137W, strain rgp1, hits give low values 1.02 | locus YDR150W, strain NUM1, hits give low values 0.973 | locus YDR159W, strain sac3, hits give low values 0.996 | locus YDR162C, strain NBP2, hits give low values 1.02 | locus YDR195W, strain ref2 1.02 | locus YDR297W, strain sur2, hits give low values 1.03 | locus YDR318W, strain mcm21, hits give low values 0.981 | locus YDR334W, strain swr1, hits give low values 1.02 | locus YDR335W, strain msn5, hits give low values 1.02 | locus YDR388W, hits give low values 0.999 | locus YDR392W, strain spt3, hits give low values 0.92 | locus YDR502C, strain sam2, hits give low values 1.01 | locus YEL003W, strain gim4, hits give low values 1.02 | locus YEL037C, strain rad23, hits give low values 1.03 | locus YEL061C, strain CIN8 (second series), hits give low values 1.02 | locus YEL061C, strain CIN8, hits give low values 0.998 | locus YER015W, strain faa2, hits give low values 1.01 | locus YER016W, strain bim1, hits give low values 1.02 | locus YER110C, hits give low values 0.982 | locus YER111C, strain swi4, hits give low values 1.01 | locus YER155C, strain BEM2 (second series), hits give low values 1.01 | locus YER155C, strain BEM2, hits give low values 0.992 | locus YER167W, strain BCK2, hits give low values 0.979 | locus YFR010W, strain ubp6, hits give low values 1.01 | locus YGL078C, strain dbp3, hits give low values 0.982 | locus YGL086W, strain mad1, hits give low values 0.955 | locus YGL167C, strain pmr1, hits give low values 1.01 | locus YGL173C, strain kem1, hits give low values 1 | locus YGL227W, strain vid30, hits give low values 1.02 | locus YGL240W, strain doc1, hits give low values 0.992 | locus YGL248W, strain PDE1, hits give low values 0.982 | locus YGL253W, strain hxk2, hits give low values 1.02 | locus YGR078C, strain PAC10, hits give low values 1 | locus YGR135W, strain pre9, hits give low values 1.01 | locus YGR229C, strain SMI1, hits give low values 1.03 | locus YGR252W, strain gcn5, hits give low values 1.01 | locus YHR013C, strain ard1, hits give low values 1.02 | locus YHR027C, strain rpn1, hits give low values 1.02 | locus YHR030C, strain SLT2, hits give low values 0.991 and 1.02 | locus YHR079C, strain IRE1 (second series), hits give low values 1.01 | locus YHR079C, strain IRE1, hits give low values 1.02 | locus YHR094C, strain hxt1, hits give low values 0.974 | locus YHR129C, strain ARP1, hits give low values 0.998 | locus YHR142W, strain chs7, hits give low values 1.02 | locus YHR200W, strain rpn10, hits give low values 0.988 | locus YIL066C, strain RNR3, hits give low values 0.984 | locus YIL073C, strain SPO22, hits give low values 0.915 | locus YIL125W, strain kgd1, hits give low values 0.981 | locus YIR030C, strain dcg1, hits give low values 0.994 | locus YJL092W, strain hpr5, hits give low values 1.01 | locus YJL095W, strain BCK1 (second series), hits give low values 1 | locus YJL095W, strain BCK1, hits give low values 1.03 and 1.02 | locus YJL115W, strain asf1, hits give low values 1.02 | locus YJL129C, strain trk1, hits give low values 1.03 | locus YJL134W, strain LCB3, hits give low values 0.985 | locus YJL154C, strain vps35, hits give low values 1.02 | locus YJL164C, strain tpk1, hits give low values 0.999 | locus YJL166W, strain qcr8, hits give low values 1.01 | locus YJL168C, strain set2, hits give low values 1 | locus YJL187C, strain SWE1 (second series), hits give low values 0.995 | locus YJL187C, strain SWE1, hits give low values 1.01 | locus YJR043C, strain POL32, hits give low values 0.998 | locus YJR066W, strain TOR1, hits give low values 0.954
